Measured values reported in PubChem BioAssay.
“And” between values parts separate entries of the source, which are not always exact repeats. Equal entries are not always repeated. Values without a mark were called inactive. Records with an inconclusive call do not appear. The source made the active and inactive calls.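 The calls were made as follows, unless noted: active = GFP signal, as percent of the solvent control, above the screen mean plus 3 SD, about 149; inconclusive = no reading because the compound's own fluorescence upset strain identification; inactive = the rest.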

Assay: TOR pathway RTG branch CIT2 reporter changes – S. cerevisiae, GFP fusion, multiplex flow cytometry, primary screen (AID 1870;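 active = percent response above a set limit, the screen-wide mean plus 3 SD, cut at about 130% in these data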;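 also: barcoded CIT2-GFP strain pooled with four other GFP strains with rapamycin as positive control; median GFP fluorescence per well over plate mean of DMSO wells so 100% = DMSO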)
Settings: S. cerevisiae CIT2-GFP expression, 3 h, at 10 µM, active compounds read high

Structure (SMILES)	percent response of DMSO control
CC1(C)CC(=O)c2cn3c(nc2C1)nc1ccccc13	104%
COc1ccc(C(=O)N2c3cc4c(cc3C(C)=CC2(C)C)OCO4)cc1	98.9%
CCc1oc2ccccc2c1C(=O)c1cc(Br)c(O)c(Br)c1	106%
Cc1oc2cc(O)cc(O)c2c(=O)c1-c1ccc2c(c1)OCCCO2	88.2%
CCCC(=O)Nc1ncnc2c1ncn2[C@@H]1O[C@@H]2COP(=O)(O)O[C@H]2[C@H]1OC(=O)CCC	97.9%
O=C(Cc1ccccc1)NCC(=O)OCC(=O)c1ccccc1Cl	107%
CC/C(=C(\c1ccc(O)cc1)c1ccc(OCCN(C)C)cc1)c1ccccc1	109%
CC(C)(C)C(=O)Nc1cccc(OC(F)(F)C(F)Cl)c1 (stereo unspecified)	105%
Cc1ccc(/C(=C\CN2CCCC2)c2ccccn2)cc1	108%
CC(C)(C)c1ccc(/C=C/C(=O)N2CCCCC2)cc1	78.7%
Cn1c(=O)[nH]c(=O)c2c1nc(NCc1ccco1)n2CCCc1ccccc1	100%
CN(C)CCOC(=O)C(c1ccccc1)C1(O)CCCC1 (stereo unspecified)	97.9%
COc1ccccc1C(=O)Oc1ccc2c(c1)O/C(=C\c1ccncc1)C2=O	97.7%
CC(=O)CCCCn1c(=O)c2c(ncn2C)n(C)c1=O	106%
CS(=O)c1ccccc1O (stereo unspecified)	92.8%
COc1cccc(OCc2nnc(-c3cccs3)o2)c1	102%
CCOC(=O)C(=O)N1CCN(c2ccccc2OC)CC1	98.6%
COc1ccc(CCN2C(=O)CSC2c2ccc(OC)c(OC)c2)cc1OC (stereo unspecified)	87.2%
CCCCCCCC(=O)OCC(O)CO (stereo unspecified)	97.8%
CN1CCN(C2=Nc3ccccc3Oc3ccc(Cl)cc32)CC1	111%
Cc1ccc(CN2CCN(CCCc3ccccc3)CC2CCO)cc1 (stereo unspecified)	106%

Assay: TOR pathway LAP4-GFP level changes – S. cerevisiae, multiplex flow cytometry, primary screen (AID 1873)
Settings: S. cerevisiae LAP4-GFP expression, 3 h, at 10 µM, active compounds read high

Structure (SMILES)	GFP response vs DMSO
O=C(Cc1ccccc1[N+](=O)[O-])NCc1ccncc1	97.4%
Cn1nc(-c2ccc(Cl)cc2)nc2c(=O)n(C)c(=O)nc1-2	137%
O=C(O)CCCCCNC(=O)Nc1ccc2c(c1)OCCO2	77%
COc1ccc(S(N)(=O)=O)cc1C(N)=O	101%
Cc1occc(=O)c1O	71%
C[C@]12CCC3C(CC=C4C[C@@H](O)CC[C@@]43C)C1CCC2[C@]1(C)CCC(=O)O1 (stereo partly specified)	84.6%
CC(=O)N(CCC1(c2ccc(C)cc2)CCOC(C(C)C)C1)Cc1ccco1 (stereo unspecified)	82%
O=C(CCc1ccccc1)Nc1ccccc1C(F)(F)F	94.7%
CN(C)C(=O)Oc1cccc([N+](C)(C)C)c1	115% and 112%
CCOc1ccc(C(NC(C)=O)c2ccc(OC)c(OC)c2)cc1 (stereo unspecified)	101%
COc1ccccc1N=CC1=C(O)CC(c2ccccc2)CC1=O (stereo unspecified)	82.5%
O=C1CC(c2ccc(O)cc2)Oc2cc(O)cc(O)c21 (stereo unspecified)	104%
O=C(NCCO)c1ccc(Cl)c(Cl)c1	99.1%
N/C(Cc1ccc(Cl)cc1Cl)=N\OC(=O)c1ccc(Br)o1	167% (active)
CC1=NN(C(=O)c2ccc(Br)cc2)C(O)(c2ccccc2)C1 (stereo unspecified)	109%
Clc1cc(-c2ccc(/C=N/n3cnnc3)o2)ccc1Br	114%
O=c1oc2c(CN3CCCCC3)c(O)ccc2c2c1CCCCC2	107%
Cc1ccc(-c2nnc(-c3ccc4c(c3)OCO4)o2)cc1	121%
CC1(C)CC(=O)c2cn3c(nc2C1)nc1ccccc13	99.1%
COc1ccc(C(=O)N2c3cc4c(cc3C(C)=CC2(C)C)OCO4)cc1	116%
CCc1oc2ccccc2c1C(=O)c1cc(Br)c(O)c(Br)c1	78.1%
Cc1oc2cc(O)cc(O)c2c(=O)c1-c1ccc2c(c1)OCCCO2	128%
CCCC(=O)Nc1ncnc2c1ncn2[C@@H]1O[C@@H]2COP(=O)(O)O[C@H]2[C@H]1OC(=O)CCC	96.3%
O=C(Cc1ccccc1)NCC(=O)OCC(=O)c1ccccc1Cl	74.3%
CC/C(=C(\c1ccc(O)cc1)c1ccc(OCCN(C)C)cc1)c1ccccc1	99.1%
